# Counter-ions that a name gives are not always drawn. ± gives the standard deviation of the averaged measurements.
# Tests used:
# [1] = test system: Saccharomyces cerevisiae BY4741 SeMeCo community; experiment: mean cell size (pixel area) (pixels); higher = larger cells; settings: 10 µM; 24 h; SM minimal medium
# Method in brief: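 Mean cell pixel area per well was measured in a four-plasmid fluorescent community of Saccharomyces cerevisiae BY4741, where every plasmid complements one auxotrophy and carries a fluorescent marker. Cells from an overnight preculture at OD600 = 1.0 were diluted to OD600 = 0.3 and dispensed at 70 µl into 384-well plates acoustically predosed with drug to a final 10 µM in SM medium. Incubation lasted 24 h, followed by paraformaldehyde fixation, automated confocal imaging and analysis in Harmony. Reported figures are averaged over 3 replicates. Same SeMeCo high-content imaging drug screen: Selleck FDA-approved drugs at 10 µM, 24 h in SM medium, 384-well plates, 3 replicates.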
# [2] = test system: Saccharomyces cerevisiae BY4741 SeMeCo community; experiment: z-score of prototroph abundance vs DMSO median; higher = larger share of this subpopulation than in DMSO controls; settings: 10 µM; 24 h; SM minimal medium; subpopulation (auxotrophy): Prototroph
# Method in brief: (§1)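 Four plasmids, each restoring a single auxotrophy and encoding a distinct fluorescent protein, were carried by a Saccharomyces cerevisiae BY4741 community. After overnight growth to OD600 1.0 and dilution to 0.3, 70 µl per well was grown for 24 h in minimal SM medium on 384-well plates acoustically predosed with library drugs at 10 µM final. Following paraformaldehyde fixation, automated confocal microscopy was used, with single-auxotroph fluorescent strains defining thresholds and autofluorescence correction. Subpopulation abundance was then scored as a z-score against the vehicle-well median.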
# [3] = test system: Saccharomyces cerevisiae BY4741 SeMeCo community; experiment: z-score of subpopulation abundance vs DMSO median, subpopulation auxotrophic for M; higher = larger share of this subpopulation than in DMSO controls; settings: 10 µM; 24 h; SM minimal medium; subpopulation (auxotrophy): M
# Method in brief: as §1
# [4] = test system: Saccharomyces cerevisiae BY4741 SeMeCo community; experiment: z-score of subpopulation abundance vs DMSO median, subpopulation auxotrophic for L; higher = larger share of this subpopulation than in DMSO controls; settings: 10 µM; 24 h; SM minimal medium; subpopulation (auxotrophy): L
# Method in brief: as §1
# [5] = test system: Saccharomyces cerevisiae BY4741 SeMeCo community; experiment: z-score of subpopulation abundance vs DMSO median, subpopulation auxotrophic for H; higher = larger share of this subpopulation than in DMSO controls; settings: 10 µM; 24 h; SM minimal medium; subpopulation (auxotrophy): H
# Method in brief: as §1
# [6] = test system: Saccharomyces cerevisiae BY4741 SeMeCo community; experiment: z-score of subpopulation abundance vs DMSO median, subpopulation auxotrophic for LU; higher = larger share of this subpopulation than in DMSO controls; settings: 10 µM; 24 h; SM minimal medium; subpopulation (auxotrophy): LU
# Method in brief: as §1
# [7] = test system: Saccharomyces cerevisiae BY4741 SeMeCo community; experiment: z-score of subpopulation abundance vs DMSO median, subpopulation auxotrophic for LM; higher = larger share of this subpopulation than in DMSO controls; settings: 10 µM; 24 h; SM minimal medium; subpopulation (auxotrophy): LM
# Method in brief: as §1
# [8] = test system: Saccharomyces cerevisiae BY4741 SeMeCo community; experiment: z-score of subpopulation abundance vs DMSO median, subpopulation auxotrophic for HM; higher = larger share of this subpopulation than in DMSO controls; settings: 10 µM; 24 h; SM minimal medium; subpopulation (auxotrophy): HM
# Method in brief: as §1
# [9] = test system: Saccharomyces cerevisiae BY4741 SeMeCo community; experiment: z-score of subpopulation abundance vs DMSO median, subpopulation auxotrophic for HU; higher = larger share of this subpopulation than in DMSO controls; settings: 10 µM; 24 h; SM minimal medium; subpopulation (auxotrophy): HU
# Method in brief: as §1
# [10] = test system: Saccharomyces cerevisiae BY4741 SeMeCo community; experiment: z-score of subpopulation abundance vs DMSO median, subpopulation auxotrophic for HL; higher = larger share of this subpopulation than in DMSO controls; settings: 10 µM; 24 h; SM minimal medium; subpopulation (auxotrophy): HL
# Method in brief: as §1
# [11] = test system: Saccharomyces cerevisiae BY4741 SeMeCo community; experiment: z-score of subpopulation abundance vs DMSO median, subpopulation auxotrophic for HLU; higher = larger share of this subpopulation than in DMSO controls; settings: 10 µM; 24 h; SM minimal medium; subpopulation (auxotrophy): HLU
# Method in brief: as §1
# [12] = test system: Saccharomyces cerevisiae BY4741 SeMeCo community; experiment: z-score of subpopulation abundance vs DMSO median, subpopulation auxotrophic for HUM; higher = larger share of this subpopulation than in DMSO controls; settings: 10 µM; 24 h; SM minimal medium; subpopulation (auxotrophy): HUM
# Method in brief: as §1
# [13] = test system: Saccharomyces cerevisiae BY4741 SeMeCo community; experiment: z-score of subpopulation abundance vs DMSO median, subpopulation auxotrophic for LUM; higher = larger share of this subpopulation than in DMSO controls; settings: 10 µM; 24 h; SM minimal medium; subpopulation (auxotrophy): LUM
# Method in brief: as §1
# [14] = test system: Saccharomyces cerevisiae BY4741 SeMeCo community; experiment: z-score of subpopulation abundance vs DMSO median, subpopulation auxotrophic for HLUM; higher = larger share of this subpopulation than in DMSO controls; settings: 10 µM; 24 h; SM minimal medium; subpopulation (auxotrophy): HLUM
# Method in brief: as §1
# [15] = test system: Saccharomyces cerevisiae BY4741 SeMeCo community; experiment: z-score of subpopulation abundance vs DMSO median, subpopulation auxotrophic for U; higher = larger share of this subpopulation than in DMSO controls; settings: 10 µM; 24 h; SM minimal medium; subpopulation (auxotrophy): U
# Method in brief: as §1
# [16] = test system: Saccharomyces cerevisiae BY4741 SeMeCo community; experiment: z-score of subpopulation abundance vs DMSO median, subpopulation auxotrophic for UM; higher = larger share of this subpopulation than in DMSO controls; settings: 10 µM; 24 h; SM minimal medium; subpopulation (auxotrophy): UM
# Method in brief: as §1
# [17] = test system: Saccharomyces cerevisiae BY4741 SeMeCo community; experiment: z-score of subpopulation abundance vs DMSO median, subpopulation auxotrophic for HLM; higher = larger share of this subpopulation than in DMSO controls; settings: 10 µM; 24 h; SM minimal medium; subpopulation (auxotrophy): HLM
# Method in brief: as §1
Compound,mean cell size [1],z-score of prototroph abundance [2],z-score of subpopulation abundance [3],z-score of subpopulation abundance [4],z-score of subpopulation abundance [5],z-score of subpopulation abundance [6],z-score of subpopulation abundance [7],z-score of subpopulation abundance [8],z-score of subpopulation abundance [9],z-score of subpopulation abundance [10],z-score of subpopulation abundance [11],z-score of subpopulation abundance [12],z-score of subpopulation abundance [13],z-score of subpopulation abundance [14],z-score of subpopulation abundance [15],z-score of subpopulation abundance [16],z-score of subpopulation abundance [17]
Cc1cnc(NC(=O)C2=C(O)c3ccccc3S(=O)(=O)N2C)s1 [Meloxicam],12.77 ± 0.087,1.47,-0.52,-0.61,-0.59,-0.98,-0.94,-0.89,-0.61,-0.41,-1.26,-0.88,-1.43,-0.98,–,–,–
Clc1ccc(C(Cn2ccnc2)OCc2c(Cl)cccc2Cl)c(Cl)c1 (centres undefined) [Isoconazole nitrate],12.1 ± 0.18,-7.83,-0.17,-3.43,21,-1.43,-1.59,3.75,11.7,3.07,2.86,4.65,-0.77,9.4,2.14,5.43,–
CCN[C@@H]1C[C@H](N)[C@@H](O[C@H]2OC(CN)=CC[C@H]2N)[C@H](O)[C@H]1O[C@H]1OC[C@](C)(O)[C@H](NC)[C@H]1O [Netilmicin Sulfate],12.1 ± 0.17,–,1.38,-0.06,-0.25,0.47,0.44,0.03,0.01,-0.24,0.09,0.71,0.72,0.72,0.67,0.17,–
Cc1ccc(O)c([C@H](CCN(C(C)C)C(C)C)c2ccccc2)c1 [Tolterodine tartrate],12.36 ± 0.069,-0.65,0.22,0.31,-0.19,-0.23,1.32,0.62,0.88,-0.22,0.29,1.13,1.3,-0.2,-0.01,1.04,–
COc1ccc2[nH]c([S+]([O-])Cc3ncc(C)c(OC)c3C)nc2c1 (centres undefined) [Omeprazole Sodium],–,0.8,-0.71,0.3,1.92,-0.12,–,-0.21,-0.78,–,0.43,–,–,-0.1,-1.22,-1.63,-0.14
CCCCCCCCOc1ccccc1C(=O)Nc1ccc(C(=O)OCC[N+](C)(CC)CC)cc1 [Otilonium Bromide],12.27 ± 0.099,–,-2.04,-3.08,4.58,0.74,-2.38,5.47,3.65,1.68,3.81,2.02,–,12.2,0.58,-0.66,–
COc1cc2c(cc1OC)C(=O)C(CC1CCN(Cc3ccccc3)CC1)C2 (centres undefined) [Donepezil HCl],12 ± 0.22,0.26,0.12,-0.02,–,-0.36,-0.26,-0.33,–,–,-0.1,0.3,-0.52,-1.2,-0.01,–,–

# — the supplement of paper PMC8975748
